Bioassay records deposited in PubChem BioAssay by National Center for Advancing Translational Sciences (NCATS).
HT1080-NT tox: kills 2HG-producing HT-1080-NT fibrosarcoma cells; hit rate 1.6% among 360,000; Potency, µM (titrated, usually from 46.1 µM), without a hit: top-dose activity, negative = less viability, usual class: cytotoxic; HT-1080-NT fibrosarcoma viability, CellTiter-Glo ATP luminescence, 48 h; AID 686970;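 further: NT is the 2HG producing partner of a matched IDH1 knockdown line; potency means the concentration at half of the fitted maximal effect; 0% = DMSO-treated cells and -100% = media-only wells without cells; nearly all actives have a fitted effect of over 55% in size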
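Luminescent CellTiter-Glo readout after 48 hours of compound exposure at 37 degrees C defined viability of HT-1080-NT cells. Activity was normalized to DMSO wells and cell-free media wells; concentration-response curves were fitted and assigned curve classes.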
TDP1 cell noCPT: qHTS for Inhibitors of human tyrosyl-DNA phosphodiesterase 1 (TDP1): qHTS in cells in absence of CPT | DT40 Tdp1-/- hTDP1 cells, no CPT, ATP luminescence, 48 h | Potency, µM (doses to about 46.2 µM), for inactives: at the top dose activity change, negative = growth inhibition, hits mostly inhibitors | hit rate 15% among 420,000 | AID 686978, 2013; further: potency means the concentration at half of the fitted maximal effect; nearly all actives have a fitted effect of over 55% in size
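Luminescent ATP content (CellTiter-Glo) served as the growth readout. Knockout chicken DT40 cells expressing human TDP1 were exposed to compounds without camptothecin for a minimum 48 hr at 37 °C.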
IL1B secr inh: inhibitors of inflammasome signaling (IL-1 beta secretion); THP-1 LPS/ATP IL-1B secretion, AlphaLISA, 16 h; stronger effect = lower value; activity change, % at 57.5 µM; hit rate 4.7% among 360,000; AID 743279; in the data active means activity change below about -50%; inconclusive means mostly about -30% to -49%
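Secreted IL-1B measured by AlphaLISA bead assay after 16 h compound exposure of THP-1 cells; compounds (final up to 57.5 uM) added 1 h before LPS (250 ng/mL) and ATP (1.25 mM) stimulation; lower signal means less secretion.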
HT1080 IDH1KD tx: HT-1080 IDH1 knockdown cell toxicity (counter line) | HT-1080 IDH1 knockdown viability, ATP luminescence, 48 h | Potency, µM (titrated, usually from 46.1 µM), without a hit: top-dose activity, negative = toxicity, most hits filed as cytotoxic | hit rate 2% among 360,000;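 further: potency means the concentration at half of the fitted maximal effect; 0% = DMSO wells and -100% = cell-free medium wells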
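Viability of IDH1-knockdown HT-1080 fibrosarcoma cells was assessed by CellTiter-Glo after 48 h at 37 °C with titrated compound; concentration-effect curves were classified by fit quality and response size.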
uPA generation: cell surface uPA generation inhibition; cell surface uPA generation assay, qHTS; Potency, µM (highest dose often 38.3 µM), for the others: top-dose activity change, negative = inhibition, usual class: inhibitors; hit rate 0.31% among 330,000; AID 540303; active means well fitted inhibition curve with a large enough effect; inconclusive means small, poorly fitted or top-dose-only effect; inactive means no such curve, though single readings can be large or run the other way; tested in mouse RAW 264.7 cells; further: potency means the concentration at half of the fitted maximal effect; nearly all actives have a fitted effect of over 55% in size
DT40 TDP1 CPT: DT40-hTDP1 cell growth loss with CPT | Potency, µM (highest dose often 46.2 µM), for the others: at the highest dose activity change, negative = growth inhibition, actives largely listed as inhibitors | chicken DT40 Tdp1-/-;hTDP1 cells + 20 nM CPT, ATP luminescence, 48 h | AID 686979 | hit rate 12% among 420,000; further: potency means the concentration at half of the fitted maximal effect; nearly all actives have a fitted effect of over 55% in size
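Chicken DT40 Tdp1-/- cells complemented with human TDP1, 400 cells/well, exposed to compounds plus 20 nM camptothecin for at least 48 h at 37 C; viability read as ATP content by CellTiter-Glo luminescence.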
Active calls of the source: *. Compounds with a hit are over-represented: about 19% of the library has one in this group of screens. Unless noted, the call rests on the fitted dose curve; in most records, active means well fitted curve in the direction sought with a large enough effect; inconclusive means small, poorly fitted or top-dose-only effect, or another doubt; inactive means no such curve, though single readings can be large; an effect the other way counts as inactive or inconclusive. Unless noted, on the % scale 0 is the no-effect control and ±100 the full control effect.

Results for O=C(CC1Oc2ccccc2NC1=O)NCc1ccccc1 (configuration not stated) ?
HT1080-NT tox: 4%; TDP1 cell noCPT: -10%; IL1B secr inh: 5; HT1080 IDH1KD tx: 5%; uPA generation: 0%; DT40 TDP1 CPT: inconclusive

What do the screens show for `Nc1ncnc2c1nc(Sc1ccc(Cl)cc1)n2[C@H]1OC2COP(=O)(O)O[C@H]2[C@@H]1O` (some centres not stated)?
HT1080-NT tox: -11%; TDP1 cell noCPT: -10%; HT1080 IDH1KD tx: 0%; DT40 TDP1 CPT: -21%

How did CCOC(=O)N1CCN(CCC(=O)c2ccc(Br)cc2)CC1 do in these assays?
HT1080-NT tox: inconclusive; TDP1 cell noCPT: 7.3µM*; IL1B secr inh: -10; HT1080 IDH1KD tx: inconclusive; uPA generation: -11%; DT40 TDP1 CPT: 2.9µM*

What do the screens show for `CCN(CC)S(=O)(=O)c1cc(C(=O)Nc2cc(C)on2)c(Cl)cc1Cl`?
HT1080-NT tox: -26%; TDP1 cell noCPT: inconclusive; IL1B secr inh: -94*; HT1080 IDH1KD tx: inconclusive; uPA generation: 2%; DT40 TDP1 CPT: inconclusive

What do the screens show for `C[C@H]1CN([C@@H](C)CO)C(=O)CCCn2cc(nn2)CO[C@@H]1CN(C)C(=O)Oc1ccccc1`?
HT1080-NT tox: 22%; TDP1 cell noCPT: 18%; IL1B secr inh: 5; HT1080 IDH1KD tx: 7%; DT40 TDP1 CPT: 6%

Results for COc1ccc(OC)c(NC(=O)CN2CCCN(Cc3ccccc3Cl)S2(=O)=O)c1 ?
TDP1 cell noCPT: 23µM*; DT40 TDP1 CPT: inconclusive

How did CCOC(=O)N1CCN(S(=O)(=O)c2ccc(OC)c(Cl)c2)CC1 do in these assays?
HT1080-NT tox: 9%; TDP1 cell noCPT: -23%; IL1B secr inh: 2; HT1080 IDH1KD tx: 13%; uPA generation: -1%; DT40 TDP1 CPT: -8%

What do the screens show for `C=CCn1c(=O)c(C(=O)Nc2ncccc2C)c(O)c2ccccc21`?
HT1080-NT tox: inconclusive; TDP1 cell noCPT: -9%; IL1B secr inh: -8; HT1080 IDH1KD tx: inconclusive; DT40 TDP1 CPT: -9%

How did O=[N+]([O-])c1cc(-c2n(-c3ccccn3)c3ccccc3[n+]2-c2ccccn2)ccc1Cl do in these assays?
HT1080-NT tox: -2%; TDP1 cell noCPT: 23µM*; IL1B secr inh: -15; HT1080 IDH1KD tx: -2%; uPA generation: -1%; DT40 TDP1 CPT: 16µM*

What do the screens show for `CC1CCc2[nH]c3ccc(C(=O)NCC4CCCO4)cc3c2C1` (configuration not stated)?
HT1080-NT tox: -11%; TDP1 cell noCPT: inconclusive; IL1B secr inh: -51*; HT1080 IDH1KD tx: -12%; uPA generation: -9%; DT40 TDP1 CPT: inconclusive

Results for COc1ccc2[nH]cc(CCNc3ncncc3-c3ccccc3Cl)c2c1 ?
TDP1 cell noCPT: inconclusive; DT40 TDP1 CPT: 23µM*

Results for CC(C)c1ccc(NC(=O)CCS(=O)(=O)c2ccc3c(c2)CC(=O)N3C)cc1 ?
TDP1 cell noCPT: -15%; DT40 TDP1 CPT: inconclusive

What do the screens show for `Cc1cc(-n2c(C)cc(C(=O)COc3ccc([N+](=O)[O-])cc3)c2C)no1`?
HT1080-NT tox: 0%; TDP1 cell noCPT: inconclusive; IL1B secr inh: -11; HT1080 IDH1KD tx: -2%; uPA generation: -1%; DT40 TDP1 CPT: inconclusive

Results for O=C(N/N=C/c1ccccc1)c1cccc2ccccc12 ?
HT1080-NT tox: -18%; TDP1 cell noCPT: 1.3µM*; IL1B secr inh: 4; HT1080 IDH1KD tx: -3%; uPA generation: -2%; DT40 TDP1 CPT: inconclusive

What do the screens show for `CC(O)[C@@H]1NC(=O)[C@H](Cc2ccccc2)NC(=O)[C@H](C(C)O)NC(=O)[C@H](CCCCN)NC(=O)[C@H](Cc2c[nH]c3ccccc23)NC(=O)[C@H](Cc2ccccc2)NC(=O)[C@H](Cc2ccccc2)NC(=O)[C@H](CC(N)=O)NC(=O)[C@H](CCCCN)NC(=O)[C@@H](NC(=O)CNC(=O)[C@H](C)N)CSSC[C@@H](C(=O)O)NC(=O)[C@H](CO)NC1=O` (some centres not stated)?
TDP1 cell noCPT: -13%; DT40 TDP1 CPT: -7%

How did CNC(=S)N(CCc1c(C)[nH]c2ccc(C)cc12)Cc1ccc(OC)c(OC)c1 do in these assays?
HT1080-NT tox: -13%; TDP1 cell noCPT: inconclusive; IL1B secr inh: -18; HT1080 IDH1KD tx: -17%; uPA generation: 20%; DT40 TDP1 CPT: inconclusive

Results for COc1ccccc1NC(=O)c1oc2ccccc2c1NC(=O)c1cccc(OC)c1OC ?
TDP1 cell noCPT: 5.8µM*; DT40 TDP1 CPT: 5.8µM*
